Reference: PubChem BioAssay AID1159580 (chemical genetic matrix, 2015)
About 2,000 (36%) of roughly 5,500 compounds were called active. About 18% were inconclusive and are not listed. Cut-off read from the data, not from the text of the source: active = normalized growth mostly below about 0.91 (no sharp cut-off); inconclusive = no clear call, values can overlap the other calls; inactive = mostly above about 0.92. This is one part of the list.

Assay: chemical genetic growth profiling, strain panel (AID 1159580);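 note: tested at 20 µM; growth read once vehicle control cultures reached saturation at 30 °C; 1 = growth at the plate median or of vehicle wells; lower values mean less growth of the strain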
Conditions: growth OD

Measured: normalized growth

CC1C(=O)OC2C1CCC1(C)C=CC(=O)C3(C)OC213 (stereo unspecified)
inactive: S. cerevisiae deletion strains, locus YAL013W, strain DEP1, active compounds read low 0.968 | S. cerevisiae deletion strains, locus YBR021W, strain FUR4, active compounds read low 1.01 | S. cerevisiae deletion strains, locus YBR229C, strain ROT2, active compounds read low 1.01 | S. cerevisiae deletion strains, locus YCL029C, strain bik1, active compounds read low 1.01 | S. cerevisiae deletion strains, locus YDL035C, strain GPR1, active compounds read low 1.02 | S. cerevisiae deletion strains, locus YDL074C, strain BRE1, active compounds read low 0.974 | S. cerevisiae deletion strains, locus YDL101C, strain DUN1, active compounds read low 1 | S. cerevisiae deletion strains, locus YDL134C, strain PPH21, active compounds read low 0.999 | S. cerevisiae deletion strains, locus YDL185W, strain tfp1, active compounds read low 1.01 | S. cerevisiae deletion strains, locus YDL192W, strain arf1, active compounds read low 0.999 | S. cerevisiae deletion strains, locus YDR101C, strain arx1, active compounds read low 0.989 | S. cerevisiae deletion strains, locus YDR150W, strain NUM1, active compounds read low 1 | S. cerevisiae deletion strains, locus YDR162C, strain NBP2, active compounds read low 0.985 | S. cerevisiae deletion strains, locus YDR318W, strain mcm21, active compounds read low 1.01 | S. cerevisiae deletion strains, locus YDR388W, active compounds read low 1 | S. cerevisiae deletion strains, locus YDR502C, strain sam2, active compounds read low 0.985 | S. cerevisiae deletion strains, locus YEL061C, strain CIN8, active compounds read low 1.02 | S. cerevisiae deletion strains, locus YER110C, active compounds read low 1.01 | S. cerevisiae deletion strains, locus YER155C, strain BEM2, active compounds read low 1 | S. cerevisiae deletion strains, locus YER167W, strain BCK2, active compounds read low 1.02 | S. cerevisiae deletion strains, locus YGL078C, strain dbp3, active compounds read low 1 | S. cerevisiae deletion strains, locus YGL086W, strain mad1, active compounds read low 1.01 | S. cerevisiae deletion strains, locus YGL248W, strain PDE1, active compounds read low 1.01 | S. cerevisiae deletion strains, locus YGR078C, strain PAC10, active compounds read low 0.989 | S. cerevisiae deletion strains, locus YGR135W, strain pre9, active compounds read low 0.976 | S. cerevisiae deletion strains, locus YGR229C, strain SMI1, active compounds read low 0.999 | S. cerevisiae deletion strains, locus YGR252W, strain gcn5, active compounds read low 1.01 | S. cerevisiae deletion strains, locus YHR030C, strain SLT2, active compounds read low 1.01 | S. cerevisiae deletion strains, locus YHR079C, strain IRE1 (second series), active compounds read low 1.02 | S. cerevisiae deletion strains, locus YHR094C, strain hxt1, active compounds read low 0.999 | S. cerevisiae deletion strains, locus YHR129C, strain ARP1, active compounds read low 1.02 | S. cerevisiae deletion strains, locus YHR200W, strain rpn10, active compounds read low 1 | S. cerevisiae deletion strains, locus YIL066C, strain RNR3, active compounds read low 0.999 | S. cerevisiae deletion strains, locus YIL073C, strain SPO22, active compounds read low 1.09 | S. cerevisiae deletion strains, locus YIL125W, strain kgd1, active compounds read low 1.01 | S. cerevisiae deletion strains, locus YIR030C, strain dcg1, active compounds read low 1 | S. cerevisiae deletion strains, locus YJL095W, strain BCK1, active compounds read low 0.988 | S. cerevisiae deletion strains, locus YJL134W, strain LCB3, active compounds read low 1.01 | S. cerevisiae deletion strains, locus YJL168C, strain set2, active compounds read low 1.01 | S. cerevisiae deletion strains, locus YJL187C, strain SWE1 (second series), active compounds read low 1.01 | S. cerevisiae deletion strains, locus YJR043C, strain POL32, active compounds read low 1.06 | S. cerevisiae deletion strains, locus YJR075W, strain HOC1, active compounds read low 1 | S. cerevisiae deletion strains, locus YKL009W, strain mrt4, active compounds read low 1.02 | S. cerevisiae deletion strains, locus YKL068W, active compounds read low 1 | S. cerevisiae deletion strains, locus YKL085W, strain MDH1 (second series), active compounds read low 1.04 | S. cerevisiae deletion strains, locus YKL085W, strain MDH1, active compounds read low 1.04 | S. cerevisiae deletion strains, locus YKL190W, strain CNB1, active compounds read low 1.01 | S. cerevisiae deletion strains, locus YKR001C, strain vps1, active compounds read low 1 | S. cerevisiae deletion strains, locus YLR039C, strain RIC1, active compounds read low 1.01 | S. cerevisiae deletion strains, locus YLR058C, strain SHM2, active compounds read low 1.01 | S. cerevisiae deletion strains, locus YLR102C, strain apc9, active compounds read low 1.01 | S. cerevisiae deletion strains, locus YLR262C, strain YPT6, active compounds read low 0.996 | S. cerevisiae deletion strains, locus YLR268W, strain sec22, active compounds read low 0.959 | S. cerevisiae deletion strains, locus YLR330W, strain CHS5, active compounds read low 1.01 | S. cerevisiae deletion strains, locus YLR342W, strain FKS1 (second series), active compounds read low 1.06 | S. cerevisiae deletion strains, locus YLR371W, strain rom2, active compounds read low 1.01 | S. cerevisiae deletion strains, locus YLR418C, strain cdc73, active compounds read low 0.963 | S. cerevisiae deletion strains, locus YML016C, strain PPZ1, active compounds read low 1 | S. cerevisiae deletion strains, locus YML032C, strain rad52, active compounds read low 1.01 | S. cerevisiae deletion strains, locus YML124C, strain tub3, active compounds read low 1 | S. cerevisiae deletion strains, locus YMR078C, strain ctf18, active compounds read low 1 | S. cerevisiae deletion strains, locus YMR223W, strain ubp8, active compounds read low 1.01 | S. cerevisiae deletion strains, locus YMR263W, strain SAP30, active compounds read low 0.982 | S. cerevisiae deletion strains, locus YMR307W, strain GAS1, active compounds read low 1.02 | S. cerevisiae deletion strains, locus YNL067W, strain RPL9B, active compounds read low 0.97 | S. cerevisiae deletion strains, locus YNL128W, strain TEP1, active compounds read low 1 | S. cerevisiae deletion strains, locus YNL153C, strain GIM3, active compounds read low 0.989 | S. cerevisiae deletion strains, locus YNL233W, strain BNI4, active compounds read low 1.01 | S. cerevisiae deletion strains, locus YNL250W, strain rad50, active compounds read low 0.999 | S. cerevisiae deletion strains, locus YNL271C, strain bni1, active compounds read low 1.01 | S. cerevisiae deletion strains, locus YNL298W, strain CLA4, active compounds read low 0.99 | S. cerevisiae deletion strains, locus YNL307C, strain MCK1, active compounds read low 1.02 | S. cerevisiae deletion strains, locus YNL322C, strain KRE1, active compounds read low 1 | S. cerevisiae deletion strains, locus YNR052C, strain pop2, active compounds read low 1.02 | S. cerevisiae deletion strains, locus YOL006C, strain TOP1, active compounds read low 0.926 | S. cerevisiae deletion strains, locus YOL012C, strain htz1 1.83 | S. cerevisiae deletion strains, locus YOL147C, strain pex11, active compounds read low 1.01 | S. cerevisiae deletion strains, locus YOR061W, strain CKA2, active compounds read low 1.01 | S. cerevisiae deletion strains, locus YOR069W, strain VPS5, active compounds read low 1.01 | S. cerevisiae deletion strains, locus YOR136W, strain idh2, active compounds read low 1.01 | S. cerevisiae deletion strains, locus YOR144C, strain elg1, active compounds read low 0.997 | S. cerevisiae deletion strains, locus YOR184W, strain ser1, active compounds read low 1.01 | S. cerevisiae deletion strains, locus YOR316C, strain cot1, active compounds read low 1.01 | S. cerevisiae deletion strains, locus YPL055C, strain LGE1, active compounds read low 0.974 | S. cerevisiae deletion strains, locus YPL241C, strain CIN2, active compounds read low 1.01 | S. cerevisiae deletion strains, locus YPR119W, strain clb2, active compounds read low 0.996 | S. cerevisiae deletion strains, locus YPR141C, strain kar3, active compounds read low 0.998 | S. cerevisiae deletion strains, locus YPR163C, strain tif3, active compounds read low 1.01 | S. cerevisiae deletion strains, locus YPR167C, strain met16, active compounds read low 1 | S. cerevisiae deletion strains, strain wtn01, active compounds read low 0.996 | S. cerevisiae strains, strain wild type, active compounds read low 1.01
